# The whole screen tested about 2,400 compounds, of which about 360 (15%) were called active. The list is a sample of the results. Potency and affinity values are given separately. A number with no mark means an inactive call.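 How the source made its calls: active means viability falls under 70% at one or more tested concentrations, taken as toxicity; inactive means viability stays over 70% at every dose.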
# Test: HeLa cell cytotoxicity, dose response, cytotoxicity control for MgcRacGAP inhibitor project (AID 624300);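 further: 100% = median of untreated control wells on the same plate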
# Conditions: CellTiter-Glo luminescence, 24 h; series mostly up to 100 µM; viability: at the top concentration
row,SMILES,viability
1,COC(=O)CC1SC(=O)NC1=Nc1ccc(O)cc1 (centres undefined),113%
2,S=c1[nH]c2ccccc2n2c(=S)[nH]nc12,87.8%
3,O=C(CNC(=O)c1cccs1)N/N=C/c1ccc(O)cc1O,102%
4,COc1ccc(N2CCN(C(CNS(=O)(=O)c3cccs3)c3cccnc3)CC2)cc1 (centres undefined),98.2%
5,O=C1Nc2ccccc2C1=Nc1ccc2[nH]c3ccccc3c2c1,103%
6,COc1ccc(CN(C)CC(=O)Nc2ccc(Cl)cc2C(F)(F)F)c(OC)c1,82.5%
7,O=S(=O)(O)c1cc(O)c2ccc(Nc3ccccc3)cc2c1,103%
8,O=S(=O)(O)c1ccc(O)c2cc(Nc3ccccc3)ccc12,104%
9,CCOc1ccccc1Oc1cn[nH]c1-c1ccc(O)cc1O,86.2%
10,COc1cc(CNc2ccc3[nH]c(=O)[nH]c3c2)ccc1OCc1cccc(C)c1,97%
11,O=C1ON=C(c2ccccc2)/C1=C/c1ccco1,81.6%
12,COC(=O)C1=C(O)/C(=C\c2ccc(O)c(OC)c2)N=C1C,104%
13,COc1cc(/C=C2/C(=O)NN(c3ccc(Cl)cc3)C2=O)cc(Br)c1O,104%
14,COc1cc(/C=C2\Oc3cc(O)ccc3C2=O)ccc1O,113%
15,CCOc1cc(/C=N/NC(=O)c2c(-c3ccccc3)noc2C)ccc1O,113%
16,O=C1/C(=C/c2ccc(O)c(O)c2)Oc2cc(O)ccc21,100%
17,O=[N+]([O-])c1cccc(S(=O)(=O)N/N=C/c2ccc(O)cc2)c1,114%
18,COc1cc(/C=C/CN2CCC(Oc3ccc(C(=O)N4CCCC4)cc3)CC2)ccc1O,89.1%
19,Nc1ccc(N2CCN(c3ccc(F)cc3)CC2)cc1,103%
20,c1ccc(CNc2ccc(N3CCOCC3)cc2)cc1,99.7%

row,SMILES,viability
1,COc1ncnc2c1ncn2CCCNc1ccc(C)c(C)c1,98.5%
2,Cc1cc(C)nc(N/N=C/c2c[nH]c3ccccc23)n1,105%
3,O=C(O)c1ccc(N/N=C/c2c[nH]c3ccccc23)cc1,103%
4,C/C(=N\Nc1nc2ccccc2[nH]1)c1cccs1,83%
5,Cc1[nH]c2ccccc2c1/C=N/Nc1nncn1N,94.1%
6,O=c1cc(CN2CCOCC2)c2ccc(O)c(O)c2o1,87.7%
7,COc1cc(/C=N/NC(=O)Cn2nnc3ccccc32)ccc1O,99.2%
8,O=C(Nc1ccc(O)cc1)c1cc2ccccc2c(=O)s1,107%
9,CC[N+](CC)(CC)CCCCOc1ccc2c(c1)C(=O)c1cc(OCCCC[N+](CC)(CC)CC)ccc1-2,99.7%
10,FC(F)(F)c1cccc(N2CCC(N=CN3CCCCCC3)=N2)c1,94.9%
11,Oc1ccc(/C=N/Nc2ccc(C(F)(F)F)cn2)cc1,98%
12,Oc1ccc(C=NNc2ccccn2)c(O)c1,89.5%
13,Oc1cccc(Nc2ccccc2)c1,95.9%
14,Nc1ccc(Nc2ccccc2)c(Cl)c1,94.6%
15,CCOc1cc(/C=N/NC(=O)c2ccc(NC(=O)C3CC3)cc2)ccc1O,88.8%
16,O=C(CCN1CCCCCC1)Nc1ccc2c(c1)OCCO2,105%
17,C/C(CC(=O)Nc1ccc(N(C)C)cc1)=N\NC(=O)c1ccc([N+](=O)[O-])cc1,94.7%
18,O=C(Nc1ccc(O)cc1)c1cccc(Oc2ccc([N+](=O)[O-])cc2)c1,86.5%
19,O=C(CNC(=O)c1ccco1)N/N=C/c1ccc(O)cc1O,108%
20,Cc1ccc(OC(=S)Nc2ccc(O)cc2)cc1,109%

row,SMILES,viability
1,Cc1ccsc1/C=N/Nc1nc2ccccc2[nH]1,89.9%
2,COc1ccc(/C=N/Nc2nc3ccccc3s2)cc1O,97.9%
3,COc1cc(/C=N/Nc2nc(C)cc(=O)[nH]2)ccc1O,94.6%
4,COc1cc(/C=N/NC(=O)c2cc3ccccc3[nH]2)ccc1O,91.6%
5,CCC(=Nc1ccc(N)cc1)C1=C(O)C(C(=O)OC)C(C)(C)CC1=O (centres undefined),101%
6,COc1ccc(OC)c(CN2CCN(Cc3ccc(OC)c(OC)c3OC)CC2)c1,96.2%
7,CC1CC(C)(C)N(C(=O)CN2CCN(C)CC2)c2ccccc21 (centres undefined),100%
8,COc1ccccc1-n1c(=O)c2c3c(sc2n2c(=S)[nH]nc12)CCC3,88.5%
9,Oc1ccc(/C=N/Nc2ncnc3c2ncn3Cc2ccccc2)cc1O,85.7%
10,O=[N+]([O-])c1cccc(CN2CCN(c3cccc4[nH]ccc34)CC2)c1,105%
11,COc1ccccc1/C=C(/C(=O)OCC(=O)Nc1ccc(N(C)C)cc1)c1ccccc1,102%
12,COc1ccc(S(=O)(=O)N2CCC(N3CCN(c4ccccc4OC)CC3)CC2)cc1,101%
13,Cc1cccc(CN2CCN(Cc3ccco3)CC2)c1,100%
14,Nc1[nH]c2cc([N+](=O)[O-])ccc2c1-c1ccccn1,98.9%
15,COc1ccc(NCc2cc3ccccc3[nH]c2=O)cc1,83.7%
16,CN(C)c1ccc(NC(=O)COC(=O)CNC(=O)c2cccs2)cc1,100%
17,Cc1cc(OCCCN2CCN(Cc3ccccc3)CC2)ccc1[N+](=O)[O-],87.5%
18,Cc1c(N=C2NC(=O)/C(=C/c3ccc(O)cc3)S2)c(=O)n(-c2ccccc2)n1C,97.4%
19,O=C(CSc1ccc2ccccc2n1)N/N=C/c1ccc(O)cc1,100%
